This passage reports Potency results from PubChem BioAssay (NCATS).

For assay [1], the target named is Glutathione peroxidase 1 (Homo sapiens) (UniProt P07203). Description: Primary qHTS Assay for Inhibitors of Recombinant Selenoprotein Glutathione Peroxidase 1 (GPX1) (AID 1845191). Further: nearly all actives have a fitted effect of over 65% in size. As to conditions: recombinant GPX1, GR-coupled NADPH fluorescence, 15 min; series mostly up to 48.8 µM. The procedure, abridged: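 GR-coupled assay: compounds preincubated 30 min at room temperature with GPX1, then reaction started with CHP; final 10 nM GPX1, 1 mM GSH, 0.5 mM CHP, 0.5 mM NADPH, 100 nM GR, 0.01% BSA, pH 7.5 Tris buffer. NADPH fluorescence (340/450 nm) read at 0 and 15 min.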
A general note: qHTS replaces the single test concentration by a dilution series.

Assay [2] addresses Phospholipid hydroperoxide glutathione peroxidase GPX4 (Homo sapiens) (UniProt P36969). Nature of the assay: Primary qHTS Assay for Inhibitors of Recombinant Selenoprotein Glutathione Peroxidase 4 (GPX4) (AID 1845192). Further: nearly all actives have a fitted effect of over 65% in size. The note with it: recombinant GPX4, GR-coupled NADPH fluorescence, 15 min; series mostly up to 50 µM. The essentials: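 GR-coupled assay: recombinant GPX4 preincubated 30 min with compound at room temperature; final 200 nM GPX4, 1 mM GSH, 0.5 mM cumene hydroperoxide, 0.5 mM NADPH, 100 nM GR, 0.01% BSA, pH 7.5 Tris. NADPH fluorescence (340/450 nm) read at 0 and 15 min.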

Assay [3] concerns the target Luciferin 4-monooxygenase (Photinus pyralis) (UniProt P08659). Nature of the assay: Primary firefly luciferase (FLuc) qHTS assay for identification of artifact compounds. (AID 1845220). Further: nearly all actives have a fitted effect of over 60% in size. The note with it: purified firefly luciferase, luminescence, 5 min; series mostly up to 54.1 µM. The procedure, abridged: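 Enzymatic FLuc inhibition assay: compounds pre-exposed to luciferin/ATP (10 uM each) for 15 min, then purified P. pyralis enzyme at 10 nM added. Read-out: luminescence at 5 min.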

Assay [4] concerns Nanoluciferase (engineered Oplophorus gracilirostris luciferase). Nature of the assay: Primary Nanoluciferase (NLuc) qHTS assay for identification of artifact compounds. (AID 1845222).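 Further: NLuc secreted into diluted conditioned medium of S16 cells.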 As to conditions: NLuc-conditioned medium, Nano-Glo luminescence, 5 min; series mostly up to 54.1 µM. The essentials:
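S16 cell supernatant NLuc, 1:55; cpds qHTS; 15 min RT dark; Nano-Glo substrate 1:100, 5 min; luminescence; Hill fit of % inhibition.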

Assay [5] in a line: Primary redox qHTS assay for identification of artifact compounds. (AID 1845223). The note with it: Amplex Red/HRP redox cycling with DTT, fluorescence; series mostly up to 53.8 µM. The essentials:
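Amplex Red (25 uM) and HRP (250 mU/mL) in HBSS, with compounds for 15 min, then 250 uM DTT for 30 min, room temperature, dark. Fluorescence 525/598 nm read; normalized to DMSO and 10 uM DA3003; Hill fit.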

Assay [6] is described as follows: Primary fluorescence-based thiol-reactive (MSTI) qHTS assay for identification of artifact compounds. (AID 1845221). Further: nearly all actives have a fitted effect of over 65% in size. Further: potency means the concentration at half of the fitted maximal effect. The note with it: MSTI thiol-reactivity probe, 1 h; series mostly up to 53.8 µM. The procedure, abridged:
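One-hour, room-temperature, dark incubation of compound with 4 uM MSTI in PBS (pH 7.4, 2% DMSO) precedes a fluorescence read at 525 nm excitation, 598 nm emission; Hill-equation fitting yields concentration-response values.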

Structures are written as SMILES. Inconclusive results are not listed. Active and inactive are the calls of the source. The call rests on the fitted dose curve; in most records, active means well fitted curve in the direction sought with a large enough effect; inconclusive means small, poorly fitted or top-dose-only effect, or another doubt; inactive means no such curve, though single readings can be large; an effect the other way counts as inactive or inconclusive.

Sequence of Phospholipid hydroperoxide glutathione peroxidase GPX4 (Homo sapiens) (P36969 whole entry, looked up): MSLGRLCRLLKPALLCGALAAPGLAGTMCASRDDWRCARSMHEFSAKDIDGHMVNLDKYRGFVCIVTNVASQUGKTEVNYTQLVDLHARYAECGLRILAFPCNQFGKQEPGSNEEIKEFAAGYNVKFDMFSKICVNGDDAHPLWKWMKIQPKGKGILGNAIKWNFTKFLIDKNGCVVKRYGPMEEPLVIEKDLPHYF
Sequence of Glutathione peroxidase 1 (Homo sapiens) (P07203 whole entry, looked up): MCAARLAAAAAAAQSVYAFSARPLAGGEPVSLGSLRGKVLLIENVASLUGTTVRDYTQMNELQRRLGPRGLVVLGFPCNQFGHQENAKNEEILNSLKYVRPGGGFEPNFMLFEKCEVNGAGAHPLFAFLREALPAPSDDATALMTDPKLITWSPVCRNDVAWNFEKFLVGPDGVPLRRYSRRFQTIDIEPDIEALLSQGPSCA

For the compound `O=C(NO)c1cnc(N2CCN(S(=O)(=O)c3ccc4ccccc4c3)CC2)nc1`, the Potency entry in assay [1], in assay [2], in assay [3], in assay [4] and in assay [5] was “inactive” each time.

Turning to `CC1CCCC[C@H]2C(=O)C=C[C@H](O)[C@@H]2CC(=O)O1` (some centres not stated), the Potency entry in assay [1], in assay [2], in assay [3], in assay [4] and in assay [5] was “inactive” throughout.

As for `OC1CCC(Nc2nc(-c3ccccc3)nc3[nH]ccc23)CC1` (configuration not stated), the Potency entry in assay [1], in assay [2], in assay [3], in assay [4] and in assay [5] was “inactive” in each case.

In the case of `CN1CCN(c2ccc(Nc3cc(-c4cccc(-n5ccc6cc(C7CC7)cc(F)c6c5=O)c4CO)cn(C)c3=O)nc2)CC1`, the Potency result in assay [1], in assay [2], in assay [3], in assay [4] and in assay [5] was “inactive” each time.

Turning to `NC(=O)N1CCC(CC(=O)N2CCC(C3c4ncc(Br)cc4CCc4cc(Cl)cc(Br)c43)CC2)CC1` (configuration not stated), the Potency entry in assay [1], in assay [2], in assay [3], in assay [4] and in assay [5] was “inactive” in each case.

For `c1ccc(-c2cnn3cc(-c4ccc(OCCN5CCOCC5)cc4)cnc23)cc1`, the Potency entry in assay [1], in assay [2], in assay [6] and in assay [4] was “inactive” each time.

With `CC1(C)Oc2ncnc(N)c2N=C1c1ccc(C23CCC(CC(=O)O)(CC2)CC3)cc1`, the Potency result in assay [1], in assay [2], in assay [6], in assay [4] and in assay [5] was “inactive” throughout.

As to `CCN(Cc1ccccc1)C(=O)Cn1c(=O)n(C)c2cnc(-c3ccccc3)nc21`, the Potency result in assay [1], in assay [2], in assay [6] and in assay [4] was “inactive” throughout.

`CN(C)CCN(Cc1ccccc1)C(=O)c1cc(-c2ccc(F)cc2)n2nc(C(C)(C)C)cc2n1`: the Potency entry in assay [1], in assay [2], in assay [3], in assay [4] and in assay [5] was “inactive” in each case.

As for `COc1cc2c(cc1O)C1(Cc3ccc4c(c3C1O)OCO4)[N+](C)([O-])CC2` (configuration not stated), the Potency entry in assay [1], in assay [2] and in assay [4] was “inactive” throughout. For the same compound, the Potency in assay [6] is 5.21 µM (active).

With `C=C(C(=O)O)[C@@H]1CC=C(CCC(C)=O)[C@@H](C)CC1`, the Potency result in assay [1], in assay [2], in assay [3], in assay [4] and in assay [5] was “inactive” each time.
